Screens as filed in PubChem.
Pf growth 96h – inhibits malaria parasite growth, 96 h | hit rate 6.9% among 320,000 | Potency, µM (series often up to 28.7 µM), inactives show at the top dose activity change, negative = inhibition, actives largely listed as inhibitors | P. falciparum luciferase reporter growth, 96 h; note: potency is the fitted concentration of half-maximal effect; % is set by controls: 0 for no effect and ±100 for the full control effect
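Two-generation exposure (96 h) targets delayed-death phenotype. Reporter parasites carrying integrated firefly luciferase, in red cells at 2% hematocrit and 0.05% parasitemia final, kept at 37 C, 5% CO2; luminescence loss indicates inhibition.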
Pf growth 48h – inhibits P. falciparum growth in the first generation, 48 h | P. falciparum luciferase growth in erythrocytes, 48 h | Potency, µM (series often up to 28.7 µM), inactives show top-dose activity change, negative = inhibition, usual class: inhibitors | hit rate 5.9% among 310,000; note: potency is the fitted concentration of half-maximal effect; % is set by controls: 0 for no effect and ±100 for the full control effect
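Read-out is firefly luciferase luminescence from an integrated reporter in P. falciparum, so falling signal marks reduced parasite growth. Infected erythrocytes were at 2% hematocrit and 0.1% parasitemia (final) in Albumax-supplemented RPMI 1640.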
LmPK inhibitor – blocks Leishmania mexicana pyruvate kinase activity; Q27686; purified LmPK, Kinase-Glo ATP luminescence, 1 h; Potency, µM (top dose mostly 57.5 µM), without a hit: top-dose activity change, negative = inhibition, hits mostly inhibitors; hit rate 0.37% among 290,000; AID 1721; note: potency is the fitted concentration of half-maximal effect; % is set by controls: 0 for no effect and ±100 for the full control effect
Target sequence (Q27686 whole entry, looked up): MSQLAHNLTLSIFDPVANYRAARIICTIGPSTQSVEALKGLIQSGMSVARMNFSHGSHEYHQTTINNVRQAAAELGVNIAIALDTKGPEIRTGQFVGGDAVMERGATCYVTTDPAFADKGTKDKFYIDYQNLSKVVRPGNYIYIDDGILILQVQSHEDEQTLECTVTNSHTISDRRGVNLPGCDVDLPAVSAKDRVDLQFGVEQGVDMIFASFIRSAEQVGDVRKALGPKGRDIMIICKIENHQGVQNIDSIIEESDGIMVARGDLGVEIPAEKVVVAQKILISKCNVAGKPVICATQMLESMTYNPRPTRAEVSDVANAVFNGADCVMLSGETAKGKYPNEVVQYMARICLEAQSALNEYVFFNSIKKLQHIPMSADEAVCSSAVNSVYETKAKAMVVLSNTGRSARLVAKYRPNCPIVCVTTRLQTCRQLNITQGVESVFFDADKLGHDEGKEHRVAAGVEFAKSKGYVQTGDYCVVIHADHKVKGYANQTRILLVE
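0.1 nM LmPK, 0.5 mM PEP, 0.1 mM ADP; 50 mM imidazole pH 7.2, 7 mM MgCl2, 50 mM KCl; 1 h RT. Kinase-Glo luminescence readout, normalized to no-enzyme (full inhibition) and uninhibited wells.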
Cycloheximide cs – counter-screen for Shiga toxin inhibitors: cycloheximide protein synthesis inhibition. cell reporter, cycloheximide protein synthesis inhibition counterscreen. AID 2314. hit rate 12% among 300,000. max response, %; in the data active = max response mostly above about 13%, no sharp cut-off; inactive = mostly below about 14%; note: read at 38.3 µM for the half of the compounds with a filed dose; 0% is about no effect
Shiga toxin inh – Shiga toxin inhibition; Vero cells, Shiga toxin protein synthesis inhibition reporter; inhibition, % at 38.7 µM; hit rate 9.2% among 290,000; AID 2315; in the data active = inhibition mostly above about 28%, no sharp cut-off; inactive = mostly below about 43%; note: 0% is about no effect
* hit, by the source's call; ? = inconclusive; . = no result given; + = active, no number; [ ] = remark or other dose. Rows were chosen to be rich in hits. Some 22% of all compounds tested hit in one or more screens of this group. Unless noted, calls come from the whole dose curve; as a rule, active = well fitted inhibition curve with a large enough effect; inconclusive = small, poorly fitted or top-dose-only effect, or another doubt; inactive = no such curve, though single readings can be large or run the other way.

SMILES	Pf growth 96h	Pf growth 48h	LmPK inhibitor	Cycloheximide cs	Shiga toxin inh
Cc1nc(-c2cccc(NC(=O)c3ccc(-n4cccn4)cc3)c2)cs1	15%	-13%	.	.	.
CC(=O)NN1C(=O)/C(=C/c2ccc(C(C)C)cc2)SC1=S	46%	11%	2%	16*	19
COc1ccc(C(=O)C[n+]2ccc3c(c2)nc(-c2cc(OC)c(OC)cc2OC)n3C)cc1	1µM*	3.3µM*	3%	-1	-10
CC(=O)Nc1cccc(NC(=O)c2csc(C)c2)c1	?	-5%	-9%	-3	-18
O=C1CC(c2ccccc2)Cc2[nH]c(=O)c(-c3nc(-c4ccc(F)cc4)cs3)cc21 (configuration not stated)	.	.	.	-5	-4
O=C(Cc1ccc([N+](=O)[O-])cc1)N/N=C/c1ccccc1F	-2%	18%	0%	3	-10
COCCN(C(=O)c1ccc(OC2CCN(S(=O)(=O)N(C)C)CC2)cc1)C(C)C	?	-7%	3%	11*	18
CCOC(=O)c1c(C)[nH]c(C)c1C(=O)CN1C(=O)NC2(CCCCCC2)C1=O	?	6.6µM*	.	.	.
CCCCCCCNC(=O)C1(CC2CC(c3ccccc3)=NO2)CCNCC1 (configuration not stated)	?	12µM*	.	.	.
FC(F)Oc1ccc(NC(=S)NCc2ccccc2)cc1Cl	.	18%	2%	1	-22
COc1ccc(S(=O)(=O)NC(C)C)cc1C(=O)N1CCOCC1	-6%	6%	-1%	1	-4
CN(C(=S)NC(=O)/C=C/c1ccc(F)cc1)C1CCCCC1	?	?	2%	17	24
Nc1cc(Cl)ccc1Oc1ccccc1	-1%	58%	-1%	-1	-8
Cc1ccc(S(=O)(=O)N2CCC(C(=O)OCC(=O)N3CC(C)CC(C)C3)CC2)cc1C (configuration not stated)	5%	?	.	.	.
Cc1cccc(Nc2nc(-c3ccccc3)c(C(=O)Nc3cccnc3)s2)c1	?	-18%	5%	33*	48*
CCn1c(C)nc2cc(C(=O)NNC(=S)NC(=O)c3ccc(OC)cc3)ccc21	1%	0%	9%	-4	-5
COc1ccc(-c2csc3ncnc(Cl)c23)cc1	19%	1.3µM*	10%	-3	-26
CCCCCCn1cnc2c(oc3nc4c(cc32)CCCC4)c1=O	?	59%	1%	12*	9
COc1ccc(-c2c(C)nc3c(-c4ccc(F)cc4)cnn3c2N)cc1	58%	290%	9%	66*	53*
CCOc1ccc(-n2c(C)cc(/C=C3/C(=N)N4C(=NC3=O)SN=C4S(C)(=O)=O)c2C)cc1	8.3µM*	?	-1%	-1	21
CCCCOc1ccc(C(=O)NCC(=O)NC2CCN(Cc3ccccc3)CC2)cc1	?	?	-5%	-2	10
Cc1ccc(-n2nc3cc(C)c(NC(=S)NC(=O)/C=C/c4ccco4)cc3n2)cc1	-18%	117%	-1%	70*	+
O=C(Nc1nc2ccccc2c2nc3ccccc3n12)c1ccc(F)cc1	24%	35%	3%	-6	-5
Cc1ccc(NC(=O)COc2ncnc3cc([N+](=O)[O-])ccc23)cc1S(=O)(=O)N1CCOCC1	-19%	-26%	6%	-3	-9
NC(=O)c1nc(C(=O)N2CCCCC2)c2ccccc2n1	-16%	24%	.	.	.
SMILES	Pf growth 96h	Pf growth 48h	LmPK inhibitor	Cycloheximide cs	Shiga toxin inh
O=[N+]([O-])c1ccc(N2CCN(S(=O)(=O)c3ccc(Cl)cc3)CC2)cc1NCC1CCCO1 (configuration not stated)	6%	-9%	4%	-3	6
COc1ccc(C(=O)Nc2c(Cl)cc(Cl)cc2C(=O)N2CCOCC2)cc1	3%	14%	-4%	-2	-7
CSc1oc(-c2ccc(F)cc2)nc1S(=O)(=O)c1ccccc1	?	-14%	7%	19*	-24
O=C(Nc1cc(S(=O)(=O)N2CCCCC2)ccc1Oc1ccccc1)C1=COCCO1	10µM*	10µM*	-4%	-2	5
O=C(NC(=S)N1CCCC1)c1ccccc1	?	?	-7%	5	-7
Cc1cccc(C)c1NC(=O)c1c(C)nn(-c2ccccc2)c1Cl	?	?	2%	-1	-5
Cc1noc(C)c1C(=O)Nc1nccs1	18%	13%	0%	-3	-10
CCOC(=O)C1=C(C)N=C2SC(CC)C(=O)N2C1c1cccc(F)c1 (configuration not stated)	10µM*	-5%	6%	-1	8
O=C(COC(=O)c1cccnc1Cl)NCCc1ccccc1	70%	36%	.	.	.
Cc1ccccc1NC(=O)Cc1nc(COC(=O)c2cccc([N+](=O)[O-])c2)cs1	4.1µM*	-9%	-11%	1	-3
Cc1sc2c(c1C)C(c1cccs1)=NCC(=O)N2CC(=O)NCc1cccs1	.	?	3%	-3	-14
CCc1nnc(NS(=O)(=O)c2ccc(NC(=S)NC(=O)/C=C/c3ccc(C(C)C)cc3)cc2)s1	8%	-24%	0%	-1	-3
Cc1cc(=O)oc2n[nH]c(-c3ccccc3)c12	-19%	18%	1%	-1	15
CCCc1cc(=O)oc2cc(C)cc(OC(C)C(=O)NCCCn3ccnc3)c12 (configuration not stated)	2.6µM*	4.1µM*	-1%	-5	-6
Cc1noc(C)c1-c1nnc(-c2ccc(OC(F)(F)F)cc2)o1	96%	51%	-5%	-1	-10
N/C(=N\OC(=O)COc1ccccc1)c1ccncc1	86%	65%	2%	43*	83*
O=C1C2C3C=CC(CC3)C2C(=O)N1c1ccccc1[N+](=O)[O-] (configuration not stated)	-24%	20%	-1%	-7	-2
Cc1csc(NC(=O)CSc2sc3c(O)cc(=O)[nH]c3c2C#N)n1	2.1µM*	28%	3%	4	18
Cc1ccc2oc(=O)c(-c3ccc(O)cc3)c(C)c2c1	-7%	12%	.	.	.
O=C(Nc1nc(-c2ccc(Cl)s2)cs1)c1cccs1	-18%	?	-3%	30*	98*
OC(CNCc1ccccc1)(c1ccc(F)cc1)c1ccc(F)cc1	2.1µM*	4.7µM*	10%	-4	4
CCc1ccc(CN2CCCC(C(=O)Nc3ccc(-c4cscn4)cc3)C2)o1 (configuration not stated)	46%	?	9%	9	-3
Cc1ccc(S(=O)(=O)NCCCCCC(=O)N(C)C)cc1	10µM*	-11%	1%	7	-5
CN(Cc1ccco1)C(=O)c1ccc(CNS(=O)(=O)c2ccc3c(c2)C(C)(C)C(=O)N3C)cc1	-10%	-20%	0%	-3	-6
